# From PubChem BioAssay
# G9a block = blocks human histone lysine methyltransferase G9a; Q96KQ7; G9a H3K9 monomethylation, AlphaScreen, 2 h; Potency, µM (titrated, usually from 102 µM), usual class: inhibitors; actives 8.8% (n = 350,000); AID 504332; further: nearly all actives have a fitted effect of over 75% in size
#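 Compounds were preincubated with 20 nM G9a for 15 min, after which biotinylated H3K9 peptide (500 nM) and SAM (20 uM) started a 2 h room-temperature reaction. Monomethylated product was quantified by antibody-based AlphaScreen chemiluminescence.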
# JMJD2A Tudor inh = inhibitors of human JMJD2A Tudor domain | AlphaScreen JMJD2A-Tudor / H3K4me3 peptide binding | Potency, µM (doses to about 114 µM), actives largely listed as inhibitors | actives 4.4% (n = 390,000) | AID 504339; further: nearly all actives have a fitted effect of over 50% in size
# L3MBTL1 inh = L3MBTL1 (human) inhibition; Q9Y468; AlphaScreen L3MBTL1–H3K9me1 peptide binding; Potency, µM (series often up to 57.1 µM), actives largely listed as inhibitors; actives 0.66% (n = 230,000); AID 485360; further: nearly all actives have a fitted effect of over 60% in size
# Target sequence (Q9Y468 whole entry, looked up): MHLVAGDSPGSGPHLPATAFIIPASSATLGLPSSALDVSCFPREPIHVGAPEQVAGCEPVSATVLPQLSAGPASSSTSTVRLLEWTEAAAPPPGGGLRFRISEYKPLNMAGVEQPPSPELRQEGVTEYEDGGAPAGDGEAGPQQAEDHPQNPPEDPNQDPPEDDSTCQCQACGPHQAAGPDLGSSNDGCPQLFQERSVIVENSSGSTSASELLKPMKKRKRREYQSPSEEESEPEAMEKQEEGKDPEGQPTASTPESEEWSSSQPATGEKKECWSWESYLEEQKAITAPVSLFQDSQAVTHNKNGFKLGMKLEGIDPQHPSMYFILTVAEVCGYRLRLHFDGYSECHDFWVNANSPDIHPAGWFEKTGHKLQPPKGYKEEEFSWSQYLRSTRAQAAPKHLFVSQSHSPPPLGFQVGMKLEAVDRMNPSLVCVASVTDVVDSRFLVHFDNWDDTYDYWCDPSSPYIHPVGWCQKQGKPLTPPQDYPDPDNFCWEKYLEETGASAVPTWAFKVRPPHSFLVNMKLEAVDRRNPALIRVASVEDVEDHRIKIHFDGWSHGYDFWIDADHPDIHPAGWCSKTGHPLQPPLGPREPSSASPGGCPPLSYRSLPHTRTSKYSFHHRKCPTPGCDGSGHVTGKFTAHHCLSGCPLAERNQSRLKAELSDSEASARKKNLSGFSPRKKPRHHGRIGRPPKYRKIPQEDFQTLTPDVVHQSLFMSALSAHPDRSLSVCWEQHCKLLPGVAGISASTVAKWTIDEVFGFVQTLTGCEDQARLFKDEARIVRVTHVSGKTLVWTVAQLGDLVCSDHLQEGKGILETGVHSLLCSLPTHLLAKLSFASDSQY
#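 AlphaScreen proximity signal between nickel-chelate acceptor and streptavidin donor beads (final 10 ug/mL) reports binding of 50 nM L3MBTL1 to 75 nM biotin-H3 K9me1 peptide; complex incubated with compounds 30 min at room temperature; cefsulodin titration as control.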
# HP1b binding inh = inhibitors of HP1-beta chromodomain binding to methylated histone tails | AlphaScreen HP1-beta / biotin-H3K9me3 peptide binding | AID 540317 | P83916 | actives 0.56% (n = 390,000) | Potency, µM (doses to about 114 µM), hits mostly inhibitors; further: nearly all actives have a fitted effect of over 70% in size
#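 AlphaScreen: HP1-beta (50 nM) preformed 30 min with biotin-H3(1-18)K9me3 peptide (50 nM) in PBS pH 7.4, 0.01% Tween-20. Compound added for 30 min at RT, then streptavidin donor/nickel chelate acceptor beads (10 ug/mL) for 30 min.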
# BAZ2B block = blocks human BAZ2B; AlphaScreen BAZ2B-H3K14Ac peptide displacement; Q9UIF8; Potency, µM (doses to about 114 µM), most hits filed as inhibitors; actives 4.4% (n = 360,000); further: nearly all actives have a fitted effect of over 60% in size
#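 Complex of BAZ2B and biotin-H3K14Ac (50 nM apiece) forms over 30 min at RT, then faces library compounds up to 110 uM for another 30 min; AlphaScreen beads added, 20 min dark incubation, luminescence read.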
# GLS inh = glutaminase GLS (human) inhibition; AID 624170; Potency, µM (titrated, usually from 45.5 µM), actives largely listed as inhibitors; actives 0.21% (n = 410,000); GLS enzymatic activity, qHTS titration
#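 hKGA; 45 mM KH2PO4 pH 8.2 + 0.02% Tween-20; cpd via pin tool; 1 mM Gln soln; GluOx/HRP/Amplex Red; RT 30 min; fluor. t0 & final.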
# Numbers stand for hits; i = inactive; ? = inconclusive; nt = no result given; ! = not confirmed by another sample; [ ] = remark or other dose. Only some compounds are listed: those with a hit (about 10% of all), similar ones and a draw of the others. The call rests on the fitted dose curve; in most records, active means well fitted curve in the direction sought with a large enough effect; inconclusive means small, poorly fitted or top-dose-only effect, or another doubt; inactive means no such curve, though single readings can be large; an effect the other way counts as inactive or inconclusive.
SMILES,G9a block,JMJD2A Tudor inh,L3MBTL1 inh,HP1b binding inh,BAZ2B block,GLS inh
COc1ccc(C(=O)OCC(=O)c2ccc(C3CCCCC3)cc2)cc1,i,i,i,i,i,i
CCOC(=O)COc1ccc(/C=C/[N+](=O)[O-])c(OCC(=O)OCC)c1,70.8µM,i,i,i,i,?
COc1ccc(OC)c(CNC(=O)C2CCN(c3nc4ccccc4nc3C(F)(F)F)CC2)c1,i,i,nt,i,i,i
CC(C)c1ccccc1OCC(O)CN1CCN(S(=O)(=O)c2ccc([N+](=O)[O-])cc2)CC1 (stereo unspecified),35µM,20µM,nt,?,40µM,i
COc1ccc(N2CCN(C(=S)Nc3ccccc3OC)CC2)cc1,i[0.501 µM],i,i[2.29 µM],i,i,i
CCN(CC)CCN1C(=O)c2oc3ccccc3c(=O)c2C1c1ccccc1 (stereo unspecified),i[0.501 µM],i,i,i,i,i
COc1cccc(OCCCCN2CC(C)OC(C)C2)c1 (stereo unspecified),10µM,6.3µM,nt,?,?,i
CCC(Sc1nnc(-c2ccc(C)c(Cl)c2)n1CC)C(=O)Nc1nccs1 (stereo unspecified),?,89µM,i,i,i,i
COc1ccc2c(c1OC)C(=O)OC2CC(=O)c1ccc(O)c(O)c1 (stereo unspecified),39.8µM,5.01µM,nt,i,?,i
COc1ccc(/C=N/NC(=O)c2ccoc2C)cc1CN1CCN(c2ccc(F)cc2)CC1,?,?,nt,?,79µM,i
CCC(C)(C)c1ccc(Oc2cccc(C(=O)O)c2)cc1,i,i,i,i,i,i
O=C(NCCCN1CCCC1=O)c1c(O)nc2sccn2c1=O,i,35.5µM,i,i,i,i
O=S(=O)(c1ccc(Br)cc1)c1nnn2c1nc(NCc1cccs1)c1sccc12,?,i,nt,i,?,?
c1ccc2c(c1)CCN(c1nc3ccccc3n3cnnc13)C2,50µM,?,nt,i,i,i
O=c1[nH]c(CS(=O)(=O)c2ccccc2)nc2ccccc12,?,i,i,i,i,i
COc1cc(Cl)c(C)cc1NC(=O)CCn1c(=O)c2cccn2c2cccnc21,i,i,nt,i,i,i
COCCNC(=O)CCCn1c(SCc2ccccc2C)nc2c(sc3ccccc32)c1=O,i,i,nt,i,i,i
Nc1ccc(-c2ccc(N)c([N+](=O)[O-])c2)cc1[N+](=O)[O-],70.8µM,i,i,i,i,i
CN1CCC(Oc2ccccc2Sc2ccccc2)CC1,?,0.708µM,i,?,i,i
O=S(=O)(c1ccc(F)cc1)N1CCC(n2c(C(F)(F)F)nc3cccnc32)CC1,i,i,nt,i,i,i
COc1ccc(Cc2nnc(NCCO)[nH]c2=O)cc1,i,i,nt,i,i,i
CN1CCN(C(=S)NC(=O)c2ccc(Br)cc2)CC1,39.8µM,i,i,i,i,i
COc1ccc(C2/C(=C(\O)c3ccc4c(c3)OCCO4)C(=O)C(=O)N2c2nc(C)c(C(C)=O)s2)cc1 (stereo unspecified),45µM,i,nt,i,?,i
Cc1cccc(NC(=O)C2CCC(CNS(=O)(=O)c3csc(C(N)=O)c3)CC2)c1C (stereo unspecified),i,i,nt,i,i,i
CCc1nc2ccc(C(=O)N3CCN(c4cccc(OC)c4)CC3)cc2nc1CC,i,i,nt,i,i,i
SMILES,G9a block,JMJD2A Tudor inh,L3MBTL1 inh,HP1b binding inh,BAZ2B block,GLS inh
CCc1cc[n+](C(C(=S)Nc2cccc(C)c2)=C([O-])c2ccc(C)c([N+](=O)[O-])c2)cc1,nt,?,nt,?,nt,i
COc1ccc(C2=NN(C(=O)CSc3nc4ncc(Cl)cc4[nH]3)C(c3ccco3)C2)cc1 (stereo unspecified),56µM,i,i,i,i,i
COCCn1c(=O)c(-c2ccc(OC)cc2)nc2cnc(Oc3ccc(OC)cc3)nc21,i[12.7 µM],nt,nt,nt,nt,nt
O=C(Cn1nc(CNc2ccc(Br)cc2)[n+]2c1CCCCC2)c1ccc([N+](=O)[O-])cc1,70.8µM,i,i,i,?,i
COc1cccc(NC2=CC(c3ccc(C(C)C)cc3)N(c3cccc(OC)c3)C2=O)c1 (stereo unspecified),?,i,nt,i,?,i
CC1CC(C)CN(CC(C)(C)NS(=O)(=O)c2ccccc2)C1 (stereo unspecified),8.9µM,22µM,i,?,50µM,i
COc1ccc(-c2nc(SC(CC(=O)NCCO)c3cccs3)n[nH]2)cc1 (stereo unspecified),45µM,i,i,i,i,i
Cc1cc(NC(=O)C2CCCN(S(=O)(=O)c3cccc4nonc34)C2)ccc1Br (stereo unspecified),i,i,nt,i,i,i
COCCCNC(=S)NNC(=O)c1ccccn1,i,20µM,8.9µM,i,3.5µM,i
N#Cc1nc(-c2ccc(F)cc2)oc1N1CCCCC1,13µM,?,nt,?,?,i
COc1cc(NC(=O)CC(C)S(=O)(=O)c2ccc3c(c2)CCN3C(C)=O)cc(OC)c1OC (stereo unspecified),11.2µM,i,nt,i,i,i
O=C(Cn1c(=O)n(-c2ccc(Cl)cc2)c(=O)c2c3c(sc21)CCCCC3)Nc1cccc(Cl)c1,i,i,nt,i,i,i
Cc1cccc(N(C)S(=O)(=O)c2nnc(NC(=O)C(C)Oc3ccccc3)s2)c1 (stereo unspecified),i,i,nt,i,i,i
O=C(Cc1ccc(S(=O)(=O)N2CCOCC2)s1)Nc1cc(C(F)(F)F)ccc1N1CCCC1,50µM,?,i,i,i,i
CCCCC(=O)Nc1cc(Cl)ccc1C(=O)O,25µM,i,i,i,?,i
Nc1ccc2c(c1Br)Cc1ccccc1-2,nt,?,nt,?,nt,i
CC(=O)O[C@@H]1C(=O)O[C@H]2[C@@H]1OC(=O)[C@@H]2OC(C)=O,nt,nt,nt,nt,nt,i
Cc1cc(C)n2nc(CNC(=O)c3c(F)cccc3F)nc2n1,i,i,nt,i,i,i
O=C(Nc1ccc(F)c(Cl)c1)N1CCC(CN2CCOCC2)CC1,i,i,nt,i,i,i
CCOC(=O)c1c(Nc2cc(C)cc(C)c2)nnc(-c2ccccc2)c1-c1ccccc1,3.5µM,?,nt,i,i,i
CCn1c(SCC(N)=O)nc2sc3c(c2c1=O)CCN(C)C3,56µM,i,i,i,i,i
Cc1ccc(/C=N/NC(=O)c2cccs2)cc1[N+](=O)[O-],i,i,i,i,i,i
Cn1c(=O)n(Cc2ccccc2Cl)c(=O)c2c1[nH]c(=S)n2C,1.3µM,13µM,nt,?,?,14µM
Cc1ccc(C(=O)c2cn(Cc3c(F)cccc3Cl)c3nc(C)ccc3c2=O)cc1,i,i,nt,i,i,i
N#Cc1c(-c2ccc(F)cc2)cc(-c2cccs2)nc1SCC(=O)O,i,i,nt,i,i,i
S=C1NC(c2ccccc2)=CC(c2ccccc2)N1 (stereo unspecified),32µM,i,i,i,?,i
O=c1c2c3c(sc2nc(NCCO)n1CCc1ccccc1)CCCCC3,56.2µM,?,i,?,?,i
